In the library only some 3.6% were active in any assay of this set; here they are far more common.
DRV1 agonist: GPR32 (DRV1) agonism, beta-arrestin recruitment; O75388; CHO-K1 GPR32 beta-arrestin PathHunter luminescence, 90 min; zero percent set by DMSO-only wells; activation, % at 76.9 µM; 2.5% of 48,000 active;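 active = activation of at least 60% and not above a set upper limit, about 1 call in 100 departs from these limits; inconclusive = activation of 40% to 60%, or above that upper limit; inactive = activation under 40%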; also: 0% is about no effect
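CHO-K1 cells stably expressing ProLink-tagged GPR32 and Enzyme Activator-tagged beta-arrestin were seeded at 2,500 cells/well overnight, exposed to compounds for 90 min at 37 °C, then read by beta-Gal complementation chemiluminescence after 1 h detection reagent.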
B2AR arrestin ag: agonists recruiting beta-arrestin to human beta2-adrenergic receptor | HTLA Tango cells, beta-arrestin recruitment, luciferase luminescence, 18 h | Potency, µM (series often up to 46.1 µM), most hits filed as activators | 44,000 tested, under 10 active;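 also: potency is read from the fitted curve at half-maximal effect; 0% = DMSO and full agonism = EC100 isoproterenol or metaproterenol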
Target sequence (P07550 whole entry, looked up): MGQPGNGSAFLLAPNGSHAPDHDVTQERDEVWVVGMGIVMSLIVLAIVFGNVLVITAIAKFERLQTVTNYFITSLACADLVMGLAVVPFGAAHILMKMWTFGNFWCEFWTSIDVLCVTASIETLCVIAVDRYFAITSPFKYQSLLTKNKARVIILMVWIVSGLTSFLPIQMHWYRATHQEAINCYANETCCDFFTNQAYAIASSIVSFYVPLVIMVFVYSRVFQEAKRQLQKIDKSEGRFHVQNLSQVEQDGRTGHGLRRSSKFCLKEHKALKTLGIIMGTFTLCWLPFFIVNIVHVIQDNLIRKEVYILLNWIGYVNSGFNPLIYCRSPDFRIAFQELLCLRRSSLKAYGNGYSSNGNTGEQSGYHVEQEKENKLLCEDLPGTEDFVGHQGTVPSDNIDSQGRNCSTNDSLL
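Ligand-induced beta-arrestin recruitment to recombinant beta2-AR is measured via a tTA-driven luciferase reporter in Tango cells after 18 hr compound exposure at 37 degrees C. Concentrations span up to 46 microM.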
HTT prom inh: HTT promoter inhibition; HEK293 HTT promoter firefly luciferase reporter, 24 h; Potency, µM (doses to about 57.5 µM), for the others: top-dose activity change, negative = inhibition, most hits filed as inhibitors; 0.93% of 48,000 active; AID 1508623; also: potency is read from the fitted curve at half-maximal effect; nearly all actives have a fitted effect of over 50% in size
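HEK293 luciferase promoter-reporter cells (2,500/well) plated 24 h, then compounds added at up to 57.5 uM final for 24 h at 37 °C. Firefly luminescence by Dual-Glo, normalized to vehicle (0%) and zero RLU (-100%).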
GALK inhibitor: GALK (human) enzyme inhibition. P51570. recombinant GALK, Kinase-Glo ATP luminescence, 1 h. Potency, µM (series often up to 57.5 µM), without a hit: at the top dose activity, negative = inhibition, hits mostly inhibitors. 44,000 tested, under 10 active. AID 1347072;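 also: plate controls were full GALK reaction for no effect and reaction lacking GALK for full effect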
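5 nM GALK; 35 uM ATP; 100 uM D-galactose; 20 mM HEPES pH 8.0, 5 mM MgCl2, 60 mM NaCl, 1 mM DTT, 0.01% BSA; 1 h RT; Kinase-Glo Plus luminescence.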
HTT-AS act: HTT-AS promoter activation; 0.24% of 48,000 active; Potency, µM (doses to about 57.5 µM), without a hit: top-dose activity change, positive = activation, actives largely listed as activators; HEK293 HTT-AS promoter firefly luciferase reporter, 24 h; response scale: percent change from vehicle, -100% = no light; also: potency is read from the fitted curve at half-maximal effect; nearly all actives have a fitted effect of over 55% in size
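HEK293 cells carrying firefly luciferase reporters were seeded at 2,500 per well in Opti-MEM and cultured for 24 h. They were then treated with compounds at up to 57.5 uM final for 24 h at 37 degrees C before Dual-Glo luminescence readout.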
PTAP-TSG101 blk: TSG101-PTAP interaction inhibition, HIV-1 budding. Fluorescence polarization, FITC-PTAP peptide/Tsg101, 20 min. Potency, µM (titrated, usually from 115 µM), most hits filed as inhibitors. 44,000 tested, under 10 active. AID 1347069; also: potency is read from the fitted curve at half-maximal effect; 0% is about no effect
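Fluorescence polarization binding of Tsg101 binding domain (10 uM final) to FITC-labeled PTAP-motif peptide (50 nM final) in HEPES pH 7.5/NaCl/Tween 20/EDTA/TCEP buffer; 20 min at r.t. Actives by curve class, <25 µM, efficacy <60% inhibition.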
* hit, by the source's call; i = inactive; ? = inconclusive; . = not tested or not shown. Unless noted, calls follow the shape of the dose curve; as a rule, active = well fitted curve in the direction sought with a large enough effect; inconclusive = small, poorly fitted or top-dose-only effect, or another doubt; inactive = no such curve, though single readings can be large; an effect the other way counts as inactive or inconclusive.

SMILES	DRV1 agonist	B2AR arrestin ag	HTT prom inh	GALK inhibitor	HTT-AS act	PTAP-TSG101 blk
CCOC(=O)c1c(C)oc2ccc(N(C(=O)Oc3ccccc3)S(=O)(=O)c3ccc(CC)cc3)cc12	-15	i	-25%	2%	-29%	i
Cc1nc(-c2ccc(S(=O)(=O)N3CCN(c4cc(Cl)ccc4C)CC3)cc2)co1	-15	i	-15%	1%	-22%	i
COc1ccc(-c2noc(N3CCC(C(=O)N4CCN(c5cccc(C)c5C)CC4)CC3)n2)cc1	0	i	?	1%	-18%	i
O=C(NCCc1csc2nc(-c3ccc(F)cc3)nn12)c1ccco1	4	i	-23%	0%	-22%	i
COc1cccc(C(=O)Nc2cccc(-c3nc4ncccn4c3C)c2)c1	61*	i	3%	1%	6%	i
Ic1ccc(N2CCN(Cc3c[nH]c4ncccc34)CC2)cc1	76*	.	.	.	.	.
COc1ccc(-c2nc(SCC(=O)c3ccc(Br)cc3)n[nH]2)cc1	114*	i	-17%	10%	9%	i
Cc1cn([C@@H]2O[C@H](CO)[C@@H](O)[C@H]2F)c(=O)[nH]c1=O	-11	.	14%	.	1%	.
O=S(=O)(Nc1ccc(F)cc1F)c1ccc(-n2cccn2)cc1	75*	i	?	2%	-31%	i
COc1ccc(-c2noc(N3CCC(C(=O)N4CCN(c5ccccc5OC)CC4)CC3)n2)cc1	14	i	13µM*	5%	-58%	i
CSc1nn(Cc2cccc(F)c2)c(N(C(C)=O)C(C)=O)c1S(=O)(=O)c1ccccc1	83*	i	?	-4%	-32%	i
CC(=O)N1c2ccc(S(=O)(=O)NCCC(=O)Nc3ccc(Br)c(C)c3)cc2CC1C (stereo not given)	69*	i	?	3%	-67%	i
COc1ccccc1NC(=O)CSc1nnc(-c2ccccc2C)o1	?	i	60%	1%	?	i
CC1Cc2cc(S(=O)(=O)NCc3ccc(N(C)C)cc3)ccc2N1C(=O)C1CCC1 (stereo not given)	11	i	.	1%	.	i
COc1ccc(-c2noc(N3CCC(C(=O)Nc4ccc(F)cc4Cl)CC3)n2)cc1	-10	i	1.8µM*	0%	-86%	i
Cc1ccc(O)c(NC(=O)CCSc2nc(-c3ccco3)cc(C(F)(F)F)n2)c1	74*	i	?	2%	-13%	i
CCN1CCN(Cc2ccc(-c3cc4c(N[C@H](C)c5ccccc5)ncnc4[nH]3)cc2)CC1	.	.	?	.	-38%	.
COc1cccc(NC(=O)CSc2nc3ccc(NC(=O)c4cccs4)cc3s2)c1	95*	i	-7%	-6%	-15%	i
Nc1cccc(-c2cc3c(Oc4cccc(O)c4)ncnc3[nH]2)c1	.	.	?	.	-21%	.
CCc1ccc(CNC(=O)C2CCCN(c3nn4cc(-c5ccc(F)cc5)nc4s3)C2)cc1 (stereo not given)	-10	i	4µM*	-6%	-73%	i
N#Cc1cc(NC(=O)Nc2nnc(-c3ccncc3)s2)ccc1-c1cn[nH]c1	.	.	?	.	-9%	.
Cc1ccc(NC(=O)Nc2cc(C(F)(F)F)ccc2F)cc1Nc1ccc2c(c1)NC(=O)C2=Cc1ccc[nH]1	.	.	?	.	-37%	.
COc1ccc(-c2nc(N3CCOCC3)c3sc(CN(C)c4ncc(C(=O)NO)cn4)cc3n2)cn1	.	.	109%	.	?	.
Cc1ncc([N+](=O)[O-])n1C	-8	.	8%	.	0%	.
COc1ccc(C2=N[C@H](c3ccc(Cl)cc3)[C@H](c3ccc(Cl)cc3)N2C(=O)N2CCNC(=O)C2)c(OC(C)C)c1	.	.	-11%	.	-17%	.
SMILES	DRV1 agonist	B2AR arrestin ag	HTT prom inh	GALK inhibitor	HTT-AS act	PTAP-TSG101 blk
Nc1nc(=O)n([C@H]2C[C@H](O)[C@@H](CO)O2)cc1F	.	.	-12%	.	-8%	.
Cn1nc(-c2ccc(C(=O)Nc3ccc(F)cc3)cc2)c2ccccc2c1=O	105*	i	?	2%	-43%	i
CC1=C(C(=O)Nc2cc3cn[nH]c3cc2F)C(c2ccc(C(F)(F)F)cc2)CC(=O)N1 (stereo not given)	.	.	-4%	.	-13%	.
Cc1cccc(N2CCN(S(=O)(=O)c3csc(C(N)=O)c3)CC2)c1C	8	i	14µM*	0%	-57%	i
CNCC[C@H](Oc1cccc2ccccc12)c1cccs1	99*	.	?	.	-45%	.
Cc1nc(-c2ccc(S(=O)(=O)Nc3ccc(OC(F)(F)F)cc3)cc2)co1	114*	i	?	-11%	-31%	i
COc1ccc(-c2noc(N3CCC(C(=O)N4CCN(c5cccc(OC)c5)CC4)CC3)n2)cc1	1	i	2.2µM*	0%	-84%	i
Cc1ccc(CNC(=O)c2ccc(-c3nc(CN4CCc5ccccc54)c(C)o3)cc2)cc1	0	i	-36%	1%	-27%	i
CCCCCCCC/C=C/C(=O)O	-13	.	-2%	.	-2%	.
Cc1ccc2[nH]c(CSc3nnc(NC(=O)COc4ccccc4)s3)cc(=O)c2c1	76*	i	-12%	-2%	-23%	i
Cn1c(=O)c(Oc2ccc(F)cc2F)cc2cnc(NC3CCOCC3)nc21	.	.	-5%	.	-17%	.
O=C(CN1C=NS(=O)(=O)c2ccc(C(F)(F)F)cc21)Nc1cccc(C(F)(F)F)c1	99*	i	-19%	-2%	-30%	i
COc1ccc(-c2noc(CSc3nc4ccccc4[nH]3)n2)cc1	96*	i	?	7%	-44%	i
C=C(C)[C@@H]1CC[C@]2(C)CC[C@]3(C)[C@H](CC[C@@H]4[C@@]5(C)CC[C@H](O)C(C)(C)[C@H]5CC[C@]43C)[C@@H]12	.	.	-10%	.	-2%	.
CC(C)c1ccc(Nc2c(-c3ccccn3)nc3ccccn23)cc1	-84	i	25µM*	3%	-67%	i
O=C(Nc1noc2ccccc12)c1cccc(F)c1	-16	i	67%	5%	2µM*	i
CC(=O)c1c(C)oc2ccc(N(C(=O)c3ccncc3)S(=O)(=O)c3ccc(C)cc3C)cc12	8	i	28µM*	2%	-45%	i
Cc1nnc(NC(=O)c2nc(S(=O)(=O)Cc3ccccc3)ncc2Cl)s1	81*	i	?	-2%	-93%	i
COc1ccc(NC(=O)CSc2nnc(-c3ccc(C)cc3)o2)cc1	-7	i	1%	-2%	-7%	i
CCOC(=O)c1c(C)oc2nc(C)nc(N3CCN(c4cccc(C(F)(F)F)c4)CC3)c12	-16	i	25µM*	1%	-65%	i
CCCC(O)c1nc2ccccc2n1CCCOc1ccc(Cl)cc1 (stereo not given)	68*	i	?	1%	-39%	i
CC1=C(C(N)=O)C(c2cccc(O)c2)n2ncnc2N1 (stereo not given)	61*	i	-5%	-1%	-3%	i

Assay outcomes as filed in PubChem.
